# Assay outcomes deposited in PubChem by National Center for Advancing Translational Sciences (NCATS).
# Pf growth 96h – Primary qHTS for delayed death inhibitors of the malarial parasite plastid, 96 hour incubation | P. falciparum luciferase reporter growth, 96 h | Potency, µM (doses to about 28.7 µM), inactives show at the top dose activity change, negative = inhibition, actives largely listed as inhibitors | 6.9% of 320,000 active; further: potency means the concentration at half of the fitted maximal effect; on the % scale 0 is the no-effect control and ±100 the full control effect
#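 Compounds incubated with erythrocytes infected by luciferase-expressing P. falciparum (2% hematocrit, 0.05% parasitemia final) for 96 hours, 37 C in 5% CO2. Growth inhibition scored as decreased luciferase luminescence.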
# Pf growth 48h – Primary qHTS for delayed death inhibitors of the malarial parasite plastid, 48 hour incubation | P. falciparum luciferase growth in erythrocytes, 48 h | Potency, µM (titrated, usually from 28.7 µM), for the others: at the top dose activity change, negative = inhibition, usual class: inhibitors | 5.9% of 310,000 active | AID 504832, 2011; further: potency means the concentration at half of the fitted maximal effect; on the % scale 0 is the no-effect control and ±100 the full control effect
#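 Firefly luciferase activity from engineered P. falciparum reports growth; inhibitors lower the luminescent signal. Cultures contained 2% hematocrit erythrocytes at 0.1% final parasitemia.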
# Shiga toxin inh – A qHTS for Small Molecule Inhibitors of Shiga Toxin; Vero cells, Shiga toxin protein synthesis inhibition reporter; inhibition, % at 38.7 µM; 9.2% of 290,000 active; AID 2315, 2010; in the data active means inhibition mostly above about 28%, no sharp cut-off; inactive means mostly below about 43%; further: 0% is about no effect
# Cycloheximide cs – Cycloheximide Counterscreen for Small Molecule Inhibitors of Shiga Toxin | cell reporter, cycloheximide protein synthesis inhibition counterscreen | AID 2314, 2010 | 12% of 300,000 active | max response, %; in the data active means max response mostly above about 13%, no sharp cut-off; inactive means mostly below about 14%; further: read at 38.3 µM for the half of the compounds with a filed dose; 0% is about no effect
# HCV inhibitor – qHTS Assay for Inhibitors of Hepatitis C Virus (HCV) | Huh7.5.1 HCVcc-Cre infection, luciferase reporter, 44 h | Potency, µM (doses to about 41.8 µM), without a hit: top-dose activity change, negative = inhibition, hits mostly inhibitors | 3.4% of 340,000 active | AID 651820, 2012; further: potency means the concentration at half of the fitted maximal effect; on the % scale 0 is the no-effect control and ±100 the full control effect
#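 Luciferase read-out (15 sec integration) after a 15 min room-temperature substrate step quantifies HCVcc-Cre infection. Cells, 1,000 per well, had compound added 4 h post-plating, then virus at ~0.5 moi, and were cultured 44 h.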
# HCMV antiviral – qHTS Assay for inhibitors of the human cytomegalovirus (HCMV); HFF cells, HCMV-luciferase reporter, 72 h; stronger effect = lower value; AID 1259415, 2018; 4.5% of 410,000 active; activity change, negative = inhibition, % at 57.5 µM; in the data active means activity change below about -60%; inconclusive means no clear call, values can overlap the other calls; inactive means above about -39%; further: on the % scale 0 is the no-effect control and ±100 the full control effect
#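 Screen run at 2 compound doses on HFFs infected with reporter HCMV, MOI 1 PFU/cell. Luciferase activity from cell lysates at 72 h post infection gave inhibition relative to buffer-only and Salinomycin wells.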
# Active calls of the source: *; ? = inconclusive; nt = not tested or not shown; ! = not active in a repeat; [ ] = another dose, or the depositor's remark. In the library only some 21% were active in any assay of this set; here they are far more common. Unless noted, the call rests on the fitted dose curve; in most records, active means well fitted inhibition curve with a large enough effect; inconclusive means small, poorly fitted or top-dose-only effect, or another doubt; inactive means no such curve, though single readings can be large or run the other way.
SMILES,Pf growth 96h,Pf growth 48h,Shiga toxin inh,Cycloheximide cs,HCV inhibitor,HCMV antiviral
Cc1nc2c(Cl)cc(Cl)cc2[nH]1,85.0%,18.3%,-13.1,-2.2,?,-65.5*
Cc1nc2ccccn2c1C(=O)NNC(=S)Nc1ccc(Cl)cc1,-13.6%,-4.3%,19.3*,-1.0,-19.6%,?
CN(C(=O)c1ccc(NC(=O)Cc2cccc(NC(=O)C3CCN(C(=O)CCc4ccccc4)CC3)c2)cc1)C1CCCC1,1.85µM*,9.28µM*,nt,nt,-11.3%,-19.4
Cc1ccc(C(=O)Nc2ccc3c(c2)CCC3)cc1S(=O)(=O)N1CCOCC1,17.7%[5.75 µM],-16.9%[5.75 µM],98.0*,33.5*,?,-62.1*
O=C(c1cncc(Br)c1)N1CCc2ccccc2C1,-26.3%,nt,-3.1,-1.4,5.5%,?
O=C(CCCCCNC(=O)c1ccccc1)N=Nc1c(O)[nH]c2c(Br)cc(Br)cc12,0.0%,11.7µM*,-12.5,-1.8,nt,nt
CC(C)(C)c1ccc(C(=O)Nc2nnc(SCC(=O)NCC3CCCO3)s2)cc1 (configuration not stated),-53.0%,-1.3%,110.4*,56.3*,?,35.4
C#CCNC(=O)C[C@@H]1C[C@@]2(C(=O)OC)CCCCC=C2N(Cc2ccc3c(c2)OCO3)C1=O,nt,nt,nt,nt,nt,26.5
O=C(N/N=C/c1cc(Br)ccc1O)Nc1ccccc1,8.28µM*,?,76.3*,-2.2,-22.9%,?
COc1ccc(CNC(=O)CSCc2cnn(-c3ccccc3)c2-n2cccc2)cc1,?,nt,-15.4,-2.5,-9.2%,2.7
O=C(O)CC(NS(=O)(=O)c1ccc(Br)s1)c1ccccc1 (configuration not stated),nt,nt,nt,nt,nt,11.8
O=C(CO/N=C/c1ccccc1)N1c2ccccc2Oc2ccccc21,?,11.7µM*,2.9,-1.4,-13.9%,-98.9*
CCOC(=O)C(C(=O)Nc1cccc(C)n1)C1CCCCC1 (configuration not stated),nt,nt,-5.0,-1.7,-12.0%,36.0
Cc1ccc(Nc2cc(C)nc3nncn23)c(C)c1,nt,nt,nt,nt,nt,1.9
COc1ccc(-c2cc(=O)[nH]c3ccccc23)cc1,2.0%,-11.9%,nt,nt,?,-26.3
CC(=O)c1cccc(NC(=O)CSc2nnc3ccc(-c4ccc(Br)cc4)nn23)c1,nt,nt,nt,nt,nt,32.9
CCCCc1c(O)nc(SCC(=O)NCC2CCCO2)[nH]c1=O (configuration not stated),-6.2%,-2.6%,-3.2,-5.6,1.3%,27.9
Cc1cccc(C)c1NC(=O)CNC(=O)C1COc2ccccc2O1 (configuration not stated),14.5%,18.1%,nt,nt,17.3%,-22.7
COc1ccc(C(=O)N=c2sc3c(C)ccc(OC)c3n2C)cc1OC,-4.6%,-15.1%,26.7,12.0,15.8µM*,82.6
Oc1ccc(-c2nc3ccccc3s2)c(O)c1,86.4%,171.5%,91.9*,40.1*,-4.6%,18.9
COc1ccc(C(=O)n2nc(-c3cccnc3)nc2NCc2ccccc2)cc1OC,nt,nt,nt,nt,nt,13.0
N#CCCCc1cc2cc(F)ccc2cn1,nt,nt,nt,nt,-1.2%,6.3
CCc1ccc(NC(=O)c2cnn(-c3ccccc3)c2C2CCNCC2)cc1,25.2%,?,-15.8,1.7,27.7%,?
N#C/C(=C/c1ccc([N+](=O)[O-])cc1)C(=O)Nc1ccccc1O,-20.0%,-4.2%,74.3*,62.4*,4.2%,57.0
Cc1csc2nc(COc3ccccc3NC(=O)c3ccccc3Cl)cc(=O)n12,nt,nt,nt,nt,nt,2.5
SMILES,Pf growth 96h,Pf growth 48h,Shiga toxin inh,Cycloheximide cs,HCV inhibitor,HCMV antiviral
CCN(CC)C(=O)C1CCC(CNS(=O)(=O)c2cccc3cccnc23)CC1 (configuration not stated),14.7µM*,-2.2%,18.4,6.7,5.1%,25.1
COc1nc(NC(=O)c2ccc(F)cc2)nc(OC)c1-c1ccccc1,?,-19.9%,-0.8,10.8,?,-64.2*
c1ccc(CSCc2cn3ccsc3n2)cc1,nt,63.9%,12.4*,38.9*,-3.0%,31.2
Cc1ccc(C(=O)NCc2ccco2)cc1S(=O)(=O)N1CCCCC1,2.33µM*,?,-8.7,2.8,-6.4%,32.0
Cc1ccc(-c2n[nH]c(=S)c3ccccc23)cc1S(=O)(=O)NCC1CCCO1 (configuration not stated),4.3%,-4.7%,-5.5,-4.9,?,-62.9*
COC(=O)[C@]12CCCCC=C1N(Cc1ccc(Cl)cc1Cl)C(=O)[C@H](CC(=O)NCC1CCCCC1)C2,nt,nt,nt,nt,nt,13.7
Cc1ccccc1NC(=O)N1C2CCCC1CC(NC(=O)C(C)(C)C)C2 (configuration not stated),11.7µM*,0.3%,28.3,-2.6,6.8%,71.5
CCOC(=O)N1CCN(Cc2nnc(-c3ccccc3C)o2)CC1,0.738µM*,18.7%,4.8,12.4,0.9%,-14.1
NCCCCCNC(=O)c1[nH]cnc1C(=O)N[C@@H](Cc1ccccc1)C(=O)OCc1ccccc1,nt,nt,nt,nt,32.4%,17.9
COc1ccc(C(=O)NCC(C)(C)N2CCOCC2)cc1S(=O)(=O)NCc1ccc(Cl)cc1,nt,nt,nt,nt,?,-67.2*
CCCCNc1cccc2c1S(=O)(=O)N[C@@H](Cc1ccccc1)CO2,nt,nt,nt,nt,nt,-3.4
C[C@H]1CN([C@@H](C)CO)S(=O)(=O)c2ccc(/C=C/c3ccccc3)cc2O[C@H]1CN(C)C(=O)NC1CCCCC1,nt,nt,nt,nt,nt,-62.6*
O=C(Nc1ccccc1Cl)C1CCN(c2nc3ccccc3[nH]2)CC1,nt,nt,nt,nt,nt,0.0
CCOC(=O)c1c[nH]c2c(Cl)ccc(Cl)c2c1=O,-7.8%,13.7%,-4.7,-2.7,11.9%,10.3
Cc1ccc(CN=C(N)Nc2nc(C)cc(C)n2)cc1,15.3%,?,-12.1,-7.4,15.8µM*,-79.6*
CCC(=O)N1CCc2cc(Br)cc(S(=O)(=O)N3CCCCCC3)c21,?,2.94µM*,11.1,1.0,?,4.9
